# Data reported in PubChem BioAssay AID1159580 (chemical genetic matrix, 2015).
# In all, about 5,500 compounds went through this assay and about 2,000 (36%) were called active. Not shown: some 18% with an inconclusive outcome. The list shows a part of the results. A number with no mark means an inactive call. No stated cut-off is given here; in the data, active means normalized growth mostly below about 0.91 (no sharp cut-off); inconclusive means no clear call, values can overlap the other calls; inactive means mostly above about 0.92.
# Experiment: chemical genetic growth profiling, strain panel (AID 1159580);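 further: tested at 20 µM; growth read once vehicle control cultures reached saturation at 30 °C; 1 = growth at the plate median or of vehicle wells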
# Conditions: S. cerevisiae deletion strains, growth OD
# [1] = locus YHR030C, strain SLT2, stronger effect = lower value
# [2] = locus YHR079C, strain IRE1, stronger effect = lower value
# [3] = locus YJL095W, strain BCK1, stronger effect = lower value
# [4] = locus YJR066W, strain TOR1, stronger effect = lower value
# [5] = locus YLR113W, strain HOG1, stronger effect = lower value
# [6] = locus YNL183C, strain NPR1, stronger effect = lower value
# [7] = locus YOR231W, strain MKK1, stronger effect = lower value
# [8] = locus YPL256C, strain CLN2, stronger effect = lower value
compound,measurement,setting,value
Nc1cc(=O)[nH]c(N)n1,normalized growth,"locus YAL040C, strain CLN3, stronger effect = lower value",1.01
same,normalized growth,"locus YCL061C, strain MRC1 (second series), stronger effect = lower value",0.991
same,normalized growth,"locus YDR150W, strain NUM1, stronger effect = lower value",0.978
same,normalized growth,"locus YDR363W, strain ESC2, stronger effect = lower value",0.953
same,normalized growth,"locus YER002W, strain NOP16, stronger effect = lower value",1.01
same,normalized growth,"locus YMR307W, strain GAS1, stronger effect = lower value",0.981
same,normalized growth,"locus YNL128W, strain TEP1, stronger effect = lower value",0.984
same,normalized growth,"locus YNL175C, strain NOP13, stronger effect = lower value",1.01
same,normalized growth,"locus YNL197C, strain WHI3, stronger effect = lower value",0.987
same,normalized growth,"locus YNL224C, strain SQS1, stronger effect = lower value",1.01
same,normalized growth,"locus YNL322C, strain KRE1, stronger effect = lower value",1
same,normalized growth,"locus YOR083W, strain WHI5 (second series), stronger effect = lower value",1.02
same,normalized growth,"locus YPL241C, strain CIN2, stronger effect = lower value",1.01
CC(C)(C)c1ccc(C(=N)SC(C(=O)C(F)(F)F)c2ccccc2)cc1 (centres undefined),normalized growth,"locus YAR019C, strain CDC15, stronger effect = lower value",0.987
same,normalized growth,"locus YBL105C, strain PKC1, stronger effect = lower value",0.994
same,normalized growth,"locus YBR135W, strain CKS1, stronger effect = lower value",0.994
same,normalized growth,"locus YBR136W, strain MEC1, stronger effect = lower value",0.985
same,normalized growth,"locus YBR160W, strain CDC28, stronger effect = lower value",0.994
same,normalized growth,"locus YDL017W, strain CDC7, stronger effect = lower value",0.998
same,normalized growth,"locus YDL028C, strain MPS1, stronger effect = lower value",0.989
same,normalized growth,"locus YDL101C, strain DUN1, stronger effect = lower value",0.992
same,normalized growth,"locus YDL108W, strain KIN28, stronger effect = lower value",0.987
same,normalized growth,"locus YDL132W, strain cdc53, stronger effect = lower value",0.989
same,normalized growth,"locus YDL214C, strain PRR2, stronger effect = lower value",0.916
same,normalized growth,"locus YDR052C, strain DBF4, stronger effect = lower value",0.993
same,normalized growth,"locus YDR054C, strain cdc34, stronger effect = lower value",0.986
same,normalized growth,"locus YDR226W, strain ADK1, stronger effect = lower value",0.993
same,normalized growth,"locus YDR477W, strain SNF1, stronger effect = lower value",0.865
same,normalized growth,"locus YER123W, strain YCK3, stronger effect = lower value",0.877
same,normalized growth,"locus YER133W, strain GLC7, stronger effect = lower value",0.942
same,normalized growth,"locus YFL009W, strain cdc4, stronger effect = lower value",0.991
same,normalized growth,"locus YFL029C, strain CAK1, stronger effect = lower value",0.982
same,normalized growth,"locus YFR003C, strain YPI1, stronger effect = lower value",0.986
same,normalized growth,"locus YFR019W, strain FAB1, stronger effect = lower value",0.884
same,normalized growth,"locus YFR028C, strain CDC14, stronger effect = lower value",0.985
same,normalized growth,"locus YGR040W, strain KSS1, stronger effect = lower value",0.894
same,normalized growth,"locus YGR052W, strain FMP48, stronger effect = lower value",0.96
same,normalized growth,"locus YGR092W, strain DBF2, stronger effect = lower value",0.887
same,normalized growth,[1],0.471 (active)
same,normalized growth,[2],0.804
same,normalized growth,"locus YHR082C, strain KSP1, stronger effect = lower value",0.766
same,normalized growth,"locus YHR205W, strain SCH9, stronger effect = lower value",0.778
same,normalized growth,"locus YIL147C, strain SLN1, stronger effect = lower value",0.992
same,normalized growth,[3],0.868
same,normalized growth,"locus YJL128C, strain PBS2, stronger effect = lower value",1.02
same,normalized growth,"locus YJL157C, strain FAR1, stronger effect = lower value",0.966
same,normalized growth,"locus YJR016C, strain ILV3, stronger effect = lower value",0.995
same,normalized growth,"locus YJR066W, strain TOR1 (second series), stronger effect = lower value",0.931
same,normalized growth,[4],0.859
same,normalized growth,"locus YKL048C, strain ELM1, stronger effect = lower value",0.96
same,normalized growth,"locus YKL067W, strain YNK1, stronger effect = lower value",0.951
same,normalized growth,"locus YKL101W, strain HSL1, stronger effect = lower value",0.875
same,normalized growth,"locus YKL193C, strain SDS22, stronger effect = lower value",0.986
same,normalized growth,"locus YKL203C, strain TOR2, stronger effect = lower value",0.98
same,normalized growth,[5],0.901
same,normalized growth,"locus YLR133W, strain CKI1, stronger effect = lower value",0.887
same,normalized growth,"locus YLR403W, strain SFP1, stronger effect = lower value",0.89
same,normalized growth,"locus YML070W, strain DAK1, stronger effect = lower value",0.9
same,normalized growth,"locus YMR001C, strain CDC5, stronger effect = lower value",0.983
same,normalized growth,"locus YMR205C, strain PFK2 (second series), stronger effect = lower value",0.941
same,normalized growth,"locus YMR277W, strain FCP1, stronger effect = lower value",0.993
same,normalized growth,"locus YNL006W, strain LST8, stronger effect = lower value",0.997
same,normalized growth,"locus YNL020C, strain ARK1, stronger effect = lower value",0.884
same,normalized growth,"locus YNL161W, strain CBK1, stronger effect = lower value",0.993
same,normalized growth,[6],0.863
same,normalized growth,"locus YNL207W, strain RIO2, stronger effect = lower value",0.99
same,normalized growth,"locus YNL222W, strain SSU72, stronger effect = lower value",0.989
same,normalized growth,"locus YNL307C, strain MCK1 (second series), stronger effect = lower value",0.794
same,normalized growth,"locus YOL078W, strain AVO1, stronger effect = lower value",0.994
same,normalized growth,"locus YOL136C, strain PFK27, stronger effect = lower value",0.901
same,normalized growth,"locus YOR061W, strain CKA2, stronger effect = lower value",0.885
same,normalized growth,"locus YOR119C, strain RIO1, stronger effect = lower value",0.979
same,normalized growth,[7],0.938
same,normalized growth,"locus YOR329C, strain SCD5, stronger effect = lower value",0.988
same,normalized growth,"locus YPL031C, strain PHO85, stronger effect = lower value",0.872
same,normalized growth,"locus YPL153C, strain RAD53, stronger effect = lower value",0.909
same,normalized growth,"locus YPL204W, strain HRR25, stronger effect = lower value",0.905
same,normalized growth,"locus YPL209C, strain IPL1, stronger effect = lower value",0.99
same,normalized growth,[8],0.846 (active)
same,normalized growth,"locus YPR025C, strain CCL1, stronger effect = lower value",0.995
same,normalized growth,"locus YPR106W, strain ISR1, stronger effect = lower value",0.988
same,normalized growth,"locus YPR111W, strain DBF20, stronger effect = lower value",0.977
same,normalized growth,"strain NNK1, stronger effect = lower value",0.982
same,normalized growth,"strain TSCII, stronger effect = lower value",0.985
O=S(=O)(O)c1cc(N=C=S)ccc1/C=C/c1ccc(N=C=S)cc1S(=O)(=O)O,normalized growth,"locus YAL021C, strain ccr4, stronger effect = lower value",1.03
same,normalized growth,"locus YAL026C, strain drs2, stronger effect = lower value",1.01
same,normalized growth,"locus YAL030W, strain snc1, stronger effect = lower value",1.02
same,normalized growth,"locus YBL061C, strain skt5, stronger effect = lower value",1.03
same,normalized growth,"locus YBR009C, strain hhf1, stronger effect = lower value",1.05
same,normalized growth,"locus YBR023C, strain chs3, stronger effect = lower value",1.02
same,normalized growth,"locus YBR171W, strain sec66, stronger effect = lower value",1.04
same,normalized growth,"locus YBR231C, strain swc5, stronger effect = lower value",1.03
same,normalized growth,"locus YBR279W, strain paf1, stronger effect = lower value",1.01
same,normalized growth,"locus YCL011C, strain gbp2, stronger effect = lower value",1.02
same,normalized growth,"locus YCL016C, strain dcc1, stronger effect = lower value",1.03
same,normalized growth,"locus YCL061C, strain MRC1, stronger effect = lower value",1.02
same,normalized growth,"locus YCL069W, strain vba3, stronger effect = lower value",1.02
same,normalized growth,"locus YCR088W, strain abp1, stronger effect = lower value",1.02
same,normalized growth,"locus YDL005C, strain med2, stronger effect = lower value",1.03
same,normalized growth,"locus YDL040C, strain nat1, stronger effect = lower value",1.02
same,normalized growth,"locus YDR001C, strain nth1, stronger effect = lower value",1.02
same,normalized growth,"locus YDR069C, strain doa4, stronger effect = lower value",1.05
same,normalized growth,"locus YDR137W, strain rgp1, stronger effect = lower value",1.01
same,normalized growth,"locus YDR159W, strain sac3, stronger effect = lower value",1.06
same,normalized growth,"locus YDR195W, strain ref2",1.03
same,normalized growth,"locus YDR297W, strain sur2, stronger effect = lower value",1.03
same,normalized growth,"locus YDR334W, strain swr1, stronger effect = lower value",1.02
same,normalized growth,"locus YDR335W, strain msn5, stronger effect = lower value",1.03
same,normalized growth,"locus YDR392W, strain spt3, stronger effect = lower value",0.919
same,normalized growth,"locus YEL003W, strain gim4, stronger effect = lower value",1.02
same,normalized growth,"locus YEL037C, strain rad23, stronger effect = lower value",1.02
same,normalized growth,"locus YEL061C, strain CIN8 (second series), stronger effect = lower value",1.02
same,normalized growth,"locus YER015W, strain faa2, stronger effect = lower value",1.03
same,normalized growth,"locus YER016W, strain bim1, stronger effect = lower value",1.03
same,normalized growth,"locus YER111C, strain swi4, stronger effect = lower value",1.03
same,normalized growth,"locus YER155C, strain BEM2 (second series), stronger effect = lower value",1.04
same,normalized growth,"locus YFR010W, strain ubp6, stronger effect = lower value",1.03
same,normalized growth,"locus YGL167C, strain pmr1, stronger effect = lower value",1.03
same,normalized growth,"locus YGL173C, strain kem1, stronger effect = lower value",1.04
same,normalized growth,"locus YGL227W, strain vid30, stronger effect = lower value",1.03
same,normalized growth,"locus YGL240W, strain doc1, stronger effect = lower value",1.03
same,normalized growth,"locus YGL253W, strain hxk2, stronger effect = lower value",1.03
same,normalized growth,"locus YHR013C, strain ard1, stronger effect = lower value",1.04
same,normalized growth,"locus YHR027C, strain rpn1, stronger effect = lower value",1.02
same,normalized growth,[1],0.996
same,normalized growth,[2],1.04
same,normalized growth,"locus YHR142W, strain chs7, stronger effect = lower value",1.04
same,normalized growth,"locus YJL092W, strain hpr5, stronger effect = lower value",1.01
same,normalized growth,"locus YJL095W, strain BCK1 (second series), stronger effect = lower value",1.02
same,normalized growth,[3],0.99
same,normalized growth,"locus YJL115W, strain asf1, stronger effect = lower value",1.02
same,normalized growth,"locus YJL129C, strain trk1, stronger effect = lower value",1.06
same,normalized growth,"locus YJL154C, strain vps35, stronger effect = lower value",1.02
same,normalized growth,"locus YJL164C, strain tpk1, stronger effect = lower value",0.994
same,normalized growth,"locus YJL166W, strain qcr8, stronger effect = lower value",1.02
same,normalized growth,"locus YJL187C, strain SWE1, stronger effect = lower value",1.02
same,normalized growth,[4],0.924
same,normalized growth,"locus YKL160W, strain elf1, stronger effect = lower value",1.02
same,normalized growth,"locus YKR026C, strain gcn3, stronger effect = lower value",1.02
same,normalized growth,"locus YKR091W, strain srl3, stronger effect = lower value",1.03
same,normalized growth,"locus YLL001W, strain dnm1, stronger effect = lower value",1.01
same,normalized growth,"locus YLL026W, stronger effect = lower value",1.01
same,normalized growth,"locus YLL041C, strain sdh2, stronger effect = lower value",1.02
same,normalized growth,"locus YLR027C, strain aat2, stronger effect = lower value",1.02
same,normalized growth,[5],1.11
same,normalized growth,"locus YLR221C, strain rsa3, stronger effect = lower value",1.02
same,normalized growth,"locus YLR258W, strain gsy2, stronger effect = lower value",1.03
same,normalized growth,"locus YLR262C, strain YPT6 (second series), stronger effect = lower value",1.04
same,normalized growth,"locus YLR320W, strain mms22, stronger effect = lower value",1.05
same,normalized growth,"locus YLR342W, strain FKS1, stronger effect = lower value",1.04
same,normalized growth,"locus YLR357W, strain rsc2, stronger effect = lower value",0.993
same,normalized growth,"locus YLR370C, strain arc18, stronger effect = lower value",1.03
same,normalized growth,"locus YLR384C, strain iki3, stronger effect = lower value",1.03
same,normalized growth,"locus YML120C, strain ndi1, stronger effect = lower value",1.01
same,normalized growth,"locus YMR058W, strain fet3, stronger effect = lower value",1.01
same,normalized growth,"locus YMR125W, strain sto1, stronger effect = lower value",1.03
same,normalized growth,"locus YMR129W, stronger effect = lower value",1.02
same,normalized growth,"locus YMR205C, strain PFK2, stronger effect = lower value",1.06
same,normalized growth,"locus YMR231W, strain pep5, stronger effect = lower value",1.02
same,normalized growth,"locus YNL071W, strain lat1, stronger effect = lower value",1.02
same,normalized growth,[6],0.961
same,normalized growth,"locus YNL209W, strain ssb2, stronger effect = lower value",1.03
same,normalized growth,"locus YNL248C, strain rpa49, stronger effect = lower value",1
same,normalized growth,"locus YNL322C, strain KRE1 (second series), stronger effect = lower value",1.03
same,normalized growth,"locus YNR049C, strain mso1, stronger effect = lower value",1.03
same,normalized growth,"locus YOR001W, strain rrp6, stronger effect = lower value",0.999
same,normalized growth,"locus YOR070C, strain gyp1, stronger effect = lower value",1.01
same,normalized growth,"locus YOR080W, strain dia2, stronger effect = lower value",1.04
same,normalized growth,"locus YOR083W, strain WHI5, stronger effect = lower value",1.01
same,normalized growth,"locus YOR106W, strain vam3, stronger effect = lower value",1.04
same,normalized growth,[7],1.03
same,normalized growth,"locus YOR265W, strain rbl2, stronger effect = lower value",1.02
same,normalized growth,"locus YOR270C, strain vph1, stronger effect = lower value",1.04
same,normalized growth,"locus YOR290C, strain snf2, stronger effect = lower value",0.954
same,normalized growth,"locus YPL051W, strain arl3, stronger effect = lower value",0.994
same,normalized growth,"locus YPL078C, strain atp4, stronger effect = lower value",1.02
same,normalized growth,"locus YPL106C, strain sse1, stronger effect = lower value",1.05
same,normalized growth,"locus YPL240C, strain hsp82, stronger effect = lower value",1.03
same,normalized growth,[8],1.11
